Data on 5 molecules can be found in PubChem BioAssay.

The nature of assay [1]: yeast TOR pathway RPL19A-GFP modulators, primary screen, cell-based, S. cerevisiae, multiplex flow cytometry (AID 1862).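 Further: lower values mimic rapamycin by blocking the RPL19A rise seen in DMSO cells.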 Conditions: S. cerevisiae RPL19A-GFP strain, flow cytometry fluorescence, 3 h; at 10 µM; stronger effect = lower value. (In general: A flow cytometer gives signals particle by particle.)
The nature of assay [2]: modulators of MEP2-GFP levels in yeast, primary screen, S. cerevisiae, multiplex flow cytometry (AID 1867;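 active means GFP response, as percent of the DMSO control, above the screen-wide mean plus 3 SD, about 139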;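 further: median GFP channel fluorescence of barcode-gated MEP2-GFP cells measured by flow cytometry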). Conditions: S. cerevisiae MEP2-GFP strain, 3 h, at 10 µM, stronger effect = higher value, 100% means same as DMSO wells.
Assay [3] is described as follows: modulators of CIT2-GFP expression in yeast, primary screen, S. cerevisiae, GFP fusion, multiplex flow cytometry (AID 1870;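 active means percent response above a set limit, the screen-wide mean plus 3 SD, cut at about 130% in these data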;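 further: barcoded CIT2-GFP strain pooled with four other GFP strains with rapamycin as positive control; median GFP fluorescence per well over plate mean of DMSO wells so 100% = DMSO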). The settings on record: 3 h, at 10 µM, stronger effect = higher value.
Assay [4] is described as follows: modulators of LAP4-GFP expression in yeast, primary screen, S. cerevisiae, multiplex flow cytometry (AID 1873;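 active means GFP signal, as percent of the solvent control, above the screen mean plus 3 SD, about 149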). The settings on record: 3 h, at 10 µM, stronger effect = higher value.
A short description of assay [5]: modulators of AGP1-GFP expression in yeast TOR pathway, primary screen, cell-based, multiplex flow cytometry, S. cerevisiae (AID 1887;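 active means GFP signal above the screen-wide mean plus 3 SD, that is over about 124.5% of the solvent control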;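 further: AGP1-GFP fusion strain of S. cerevisiae within a five-strain barcoded multiplex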). The settings on record: 3 h, at 10 µM, stronger effect = higher value.
The nature of assay [6]: inhibitors of CD8+ T cell-vesicle binding, pilot screen, LFA-1/ICAM-1 modulator project, MLPCN validation set, flow cytometry (AID 2523;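 active means response below a set limit, under 55% cells CD8-positive and vesicle-bound, and CD8 cells' 90th-percentile brightness under 279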;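 on vesicle binding response: mean PE anti-B7-1 fluorescence of CD8+ cells relative to row control; 100% = QL9-loaded vesicles with DMSO vehicle in the same plate row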). Conditions: 2C mouse CD8+ T cells, at 7 µM, stronger effect = lower value; double positive events: measured here: CD8+/vesicle+ event percentage.
The target in assay [7] is Integrin beta-1 (Homo sapiens) + Integrin alpha-4 (Homo sapiens) (UniProt P13612+P05556). In words: inhibition of HUTS-21 binding to VLA-4, pilot screen, VLA-4 allosteric modulator project, U937 cells, HUTS-21 mAb, flow cytometry, validation set (AID 2674;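 active means inhibition above 50%, about 3 SD of the validation set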;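 further: antibody binding induced by the VLA-4 ligand LDV present at three times its Kd; 0% = LDV ligand with antibody and no compound and 100% = antibody without LDV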). The settings on record: HUTS-21 LIBS mAb binding, at 6.7 µM, stronger effect = higher value, binding induced by LDV ligand.
Integrin beta-1 (Homo sapiens) + Integrin alpha-4 (Homo sapiens), sequence (P05556 whole entry, looked up): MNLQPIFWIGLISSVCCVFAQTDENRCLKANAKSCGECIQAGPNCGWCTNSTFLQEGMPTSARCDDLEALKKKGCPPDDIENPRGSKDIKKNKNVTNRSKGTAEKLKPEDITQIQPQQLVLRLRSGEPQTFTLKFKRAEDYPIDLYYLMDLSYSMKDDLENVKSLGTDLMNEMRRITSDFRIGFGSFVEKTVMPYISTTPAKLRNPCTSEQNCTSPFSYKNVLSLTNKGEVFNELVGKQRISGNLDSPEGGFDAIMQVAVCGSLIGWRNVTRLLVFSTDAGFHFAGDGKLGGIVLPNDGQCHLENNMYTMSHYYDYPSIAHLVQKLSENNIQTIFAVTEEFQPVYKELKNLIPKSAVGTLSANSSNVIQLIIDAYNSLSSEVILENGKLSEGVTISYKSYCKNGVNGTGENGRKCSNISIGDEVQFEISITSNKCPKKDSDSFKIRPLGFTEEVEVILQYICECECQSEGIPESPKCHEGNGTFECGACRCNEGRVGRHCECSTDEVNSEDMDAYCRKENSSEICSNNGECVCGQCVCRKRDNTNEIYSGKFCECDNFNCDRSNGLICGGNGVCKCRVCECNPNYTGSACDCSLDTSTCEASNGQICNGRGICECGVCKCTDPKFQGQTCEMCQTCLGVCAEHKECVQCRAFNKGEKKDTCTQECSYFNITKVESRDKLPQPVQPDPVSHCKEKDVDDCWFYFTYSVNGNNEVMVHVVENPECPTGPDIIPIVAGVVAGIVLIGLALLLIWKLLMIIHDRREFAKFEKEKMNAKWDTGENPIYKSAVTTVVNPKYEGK
Integrin beta-1 (Homo sapiens) + Integrin alpha-4 (Homo sapiens), sequence (P13612 whole entry, looked up): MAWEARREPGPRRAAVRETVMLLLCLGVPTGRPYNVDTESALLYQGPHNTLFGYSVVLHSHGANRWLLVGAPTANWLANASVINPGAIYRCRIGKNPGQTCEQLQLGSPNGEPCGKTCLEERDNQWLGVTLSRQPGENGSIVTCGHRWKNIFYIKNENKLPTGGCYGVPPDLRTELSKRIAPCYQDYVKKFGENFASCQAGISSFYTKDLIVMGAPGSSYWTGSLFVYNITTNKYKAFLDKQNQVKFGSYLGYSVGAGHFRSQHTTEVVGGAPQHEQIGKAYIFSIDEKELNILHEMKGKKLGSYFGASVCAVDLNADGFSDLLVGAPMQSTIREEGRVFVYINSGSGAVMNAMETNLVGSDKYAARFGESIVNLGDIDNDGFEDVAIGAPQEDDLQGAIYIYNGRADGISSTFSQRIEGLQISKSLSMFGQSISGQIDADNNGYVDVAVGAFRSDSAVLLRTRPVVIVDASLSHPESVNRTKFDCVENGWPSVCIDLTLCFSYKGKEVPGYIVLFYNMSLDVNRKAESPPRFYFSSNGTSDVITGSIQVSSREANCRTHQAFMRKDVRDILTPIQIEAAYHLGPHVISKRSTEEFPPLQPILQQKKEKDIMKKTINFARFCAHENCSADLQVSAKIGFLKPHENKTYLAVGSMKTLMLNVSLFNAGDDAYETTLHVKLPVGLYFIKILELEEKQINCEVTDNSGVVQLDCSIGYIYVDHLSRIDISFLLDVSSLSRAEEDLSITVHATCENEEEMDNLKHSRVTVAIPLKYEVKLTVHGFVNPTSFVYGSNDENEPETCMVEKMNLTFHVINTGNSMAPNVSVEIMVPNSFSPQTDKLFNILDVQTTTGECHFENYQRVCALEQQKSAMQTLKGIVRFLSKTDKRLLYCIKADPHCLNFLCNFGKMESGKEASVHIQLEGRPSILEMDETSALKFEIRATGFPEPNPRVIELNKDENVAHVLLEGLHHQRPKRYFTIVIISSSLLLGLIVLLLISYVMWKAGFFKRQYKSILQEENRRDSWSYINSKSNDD
Assay [8] in a line: superoxide lowering in aged yeast cells, pilot screen, validation compound set (AID 2706;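 active means superoxide response below 65% of plate, a cut near 3 SD across the whole screen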;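 further: yeast exposed to compound for one week at 30 degrees C before staining; 100% = mean of all compound wells on the same plate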). Conditions: S. cerevisiae aging, superoxide DHE fluorescence; at 10 µM; stronger effect = lower value.
Assay [9] concerns the target Beta-adrenergic receptor kinase 1 (Homo sapiens) (UniProt P25098). In words: GRK2 binders displacing RNA aptamer, biochemical, validation, human GRK2, bead flow cytometry (AID 488806;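 active means aptamer binding inhibition above 30%, about 3 SD of noise from non-fluorescent compounds; inactive means inhibition at or below 30%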). The settings on record: bead-bound GRK2, FAM-aptamer displacement, at 10 µM, stronger effect = higher value.
Assay [10] deals with Beta-2 adrenergic receptor (Homo sapiens) (UniProt P07550). In words: beta2AR agonists driving receptor internalization, pilot screen, cell-based, FAP fluorogen, flow cytometry, validation set (AID 504459;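 active means percent response above 42, roughly 3 SD of non-fluorescent test compounds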;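 further: agonist-driven loss of surface beta2AR via internalization measured by FAP dye flow cytometry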). The settings on record: Am2.2-beta2AR cells, FAP surface receptor flow cytometry; at 10 µM; stronger effect = higher value.
Beta-2 adrenergic receptor (Homo sapiens), sequence (P07550 whole entry, looked up): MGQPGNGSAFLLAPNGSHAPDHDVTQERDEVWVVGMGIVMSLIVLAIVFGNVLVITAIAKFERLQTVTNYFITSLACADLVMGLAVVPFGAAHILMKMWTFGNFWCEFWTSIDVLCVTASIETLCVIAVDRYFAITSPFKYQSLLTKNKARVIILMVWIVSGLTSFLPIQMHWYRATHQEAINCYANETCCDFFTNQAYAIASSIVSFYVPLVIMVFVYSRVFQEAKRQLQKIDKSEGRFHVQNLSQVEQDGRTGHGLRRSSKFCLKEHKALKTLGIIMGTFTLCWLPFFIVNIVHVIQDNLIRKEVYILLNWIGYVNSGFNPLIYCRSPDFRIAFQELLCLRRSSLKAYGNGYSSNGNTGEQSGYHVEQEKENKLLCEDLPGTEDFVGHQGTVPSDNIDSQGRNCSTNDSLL
The target in assay [11] is AP-2 complex subunit beta (Homo sapiens) (UniProt P63010). In words: inhibitors of arrestin peptide binding to AP2, pilot screen, biochemical, validation set, GST-AP2 beads, flow cytometry (AID 504541;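 active means inhibition above 54%, about 3 SD of non-fluorescent compounds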;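 further: AP2 carries R879A mutation and is captured from E. coli lysate; bead-bound FITC arrestin peptide fluorescence measuring arrestin peptide binding to AP2; 0% = DMSO wells and 100% = excess unlabeled arrestin peptide control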). Conditions: FITC arrestin peptide, at 10 µM, stronger effect = higher value, AP2 beta2 appendage fragment, R879A mutant.
AP-2 complex subunit beta (Homo sapiens), sequence (P63010 whole entry, looked up, the tested form may be a part, one chain of several): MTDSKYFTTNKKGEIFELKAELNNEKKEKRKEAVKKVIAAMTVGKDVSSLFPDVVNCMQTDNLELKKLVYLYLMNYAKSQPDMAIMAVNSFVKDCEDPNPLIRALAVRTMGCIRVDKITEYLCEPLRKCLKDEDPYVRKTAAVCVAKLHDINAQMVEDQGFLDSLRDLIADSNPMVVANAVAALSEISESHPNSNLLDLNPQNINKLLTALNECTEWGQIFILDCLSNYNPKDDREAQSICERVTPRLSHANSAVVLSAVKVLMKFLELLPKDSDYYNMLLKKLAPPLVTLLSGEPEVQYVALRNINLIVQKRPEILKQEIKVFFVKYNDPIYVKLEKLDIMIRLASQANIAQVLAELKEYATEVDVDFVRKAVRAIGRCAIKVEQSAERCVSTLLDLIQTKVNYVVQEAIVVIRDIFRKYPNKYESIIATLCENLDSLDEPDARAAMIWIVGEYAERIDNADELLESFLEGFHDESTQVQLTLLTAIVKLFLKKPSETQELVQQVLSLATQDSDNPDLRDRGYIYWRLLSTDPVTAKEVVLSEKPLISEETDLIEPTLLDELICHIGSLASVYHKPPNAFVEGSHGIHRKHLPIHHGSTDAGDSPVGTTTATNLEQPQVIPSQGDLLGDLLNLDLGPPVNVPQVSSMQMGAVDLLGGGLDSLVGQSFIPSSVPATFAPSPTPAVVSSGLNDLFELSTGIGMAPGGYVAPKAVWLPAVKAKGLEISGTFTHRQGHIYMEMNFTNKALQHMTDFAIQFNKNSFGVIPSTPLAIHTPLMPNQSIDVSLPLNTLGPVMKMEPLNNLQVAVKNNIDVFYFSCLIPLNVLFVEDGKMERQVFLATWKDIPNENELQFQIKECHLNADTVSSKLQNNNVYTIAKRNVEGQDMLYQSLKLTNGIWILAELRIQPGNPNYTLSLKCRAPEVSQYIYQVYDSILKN
A short description of assay [12]: yeast V-ATPase proton transport modulators, S. cerevisiae, pHLuorin, HTS validation (AID 504600; in the data active means response above about 15%;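 further: plate controls were DMSO for no effect and reference compound for full effect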). Conditions: S. cerevisiae pHLuorin cytosolic pH, at 10 µM, stronger effect = higher value.
Assay [13] concerns anti-desmoglein-3 scFv antibody binding to human DSG3. In words: inhibitors of anti-DSG3 scFv binding to DSG3, pilot screen, biochemical, validation compound set, bead-based, flow cytometry (AID 588368;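 active means binding below the plate cutoff, the plate median minus 3 SD, with a reading above zero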;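 further: signal is the median channel fluorescence of bead-bound GFP antibody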). The settings on record: Protein G beads, DSG3-Fc, scFv-GFP binding, at 10 µM, stronger effect = lower value.
A short description of assay [14]: inhibitors of fungal efflux pumps CDR1, CDR2, MDR1, pilot screen, validation compound set, multiplex, phenotypic (AID 588506;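 active means efflux inhibition above 0.42, the validation set average plus 4 SD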;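 further: Nile Red retained in cells so higher fluorescence means more efflux inhibition; 0 = negative control wells and 1 = enniatin B 25 µM full block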). The settings on record: S. cerevisiae pump-expressing triplex, Nile Red efflux flow cytometry; at 10 µM; stronger effect = higher value; the pumps come from Candida albicans.
Assay [15] has as its target ATP-binding cassette sub-family B member 6 (Homo sapiens) (UniProt Q9NP58). In words: ABCB6 transporter inhibitors, pilot screen, K562-ABCB6 cells, flow cytometry, validation set (AID 588550;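 active means inhibition above the screen-wide mean plus 3 SD, about 51%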;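 further: 0% = DMSO wells and 100% = benzethonium chloride 70 µM positive control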). Conditions: K562-ABCB6 porphyrin accumulation, 1 h, at 10 µM, stronger effect = higher value.
A short description of assay [16]: promoters of myeloid differentiation in arrested cells, primary screen, cell-based, GFP/MAC1 double positive, flow cytometry, validation set (AID 588685;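 active means differentiation response of at least 50%, scaled between solvent and reference control, from cells with both markers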;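 further: compound exposure lasts four days before antibody staining and flow analysis; 0% = DMSO wells and 100% = 5 µM fulvestrant positive control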). Conditions: ER-HoxA9 marrow cells, stronger effect = higher value, normalized: vehicle 0, fulvestrant 100.

Inconclusive results are not listed. The source made the active and inactive calls. Unless noted, no stated cut-off is given here; in the data, active means percent of DMSO control GFP below about 86%; inactive means the rest, inconclusive results apart.

Beta-adrenergic receptor kinase 1 (Homo sapiens), sequence (P25098 whole entry, looked up): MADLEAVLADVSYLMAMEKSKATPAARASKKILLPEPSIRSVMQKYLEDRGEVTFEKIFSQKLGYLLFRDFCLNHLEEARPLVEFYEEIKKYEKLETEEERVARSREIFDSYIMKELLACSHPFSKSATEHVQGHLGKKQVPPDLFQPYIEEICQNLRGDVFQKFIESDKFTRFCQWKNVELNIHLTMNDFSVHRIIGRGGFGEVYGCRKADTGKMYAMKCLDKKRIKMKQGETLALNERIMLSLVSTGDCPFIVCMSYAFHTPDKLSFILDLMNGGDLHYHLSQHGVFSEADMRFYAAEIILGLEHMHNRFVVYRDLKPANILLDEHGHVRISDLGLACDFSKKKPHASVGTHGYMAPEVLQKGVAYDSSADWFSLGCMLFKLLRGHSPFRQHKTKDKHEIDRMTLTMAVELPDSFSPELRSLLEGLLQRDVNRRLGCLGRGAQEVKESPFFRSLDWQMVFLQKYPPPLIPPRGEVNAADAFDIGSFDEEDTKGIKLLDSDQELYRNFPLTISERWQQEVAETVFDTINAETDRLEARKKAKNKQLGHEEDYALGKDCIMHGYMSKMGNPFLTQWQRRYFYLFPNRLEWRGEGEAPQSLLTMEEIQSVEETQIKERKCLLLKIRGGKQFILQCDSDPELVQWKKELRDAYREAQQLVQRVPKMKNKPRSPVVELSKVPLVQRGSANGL
ATP-binding cassette sub-family B member 6 (Homo sapiens), sequence (Q9NP58 whole entry, looked up): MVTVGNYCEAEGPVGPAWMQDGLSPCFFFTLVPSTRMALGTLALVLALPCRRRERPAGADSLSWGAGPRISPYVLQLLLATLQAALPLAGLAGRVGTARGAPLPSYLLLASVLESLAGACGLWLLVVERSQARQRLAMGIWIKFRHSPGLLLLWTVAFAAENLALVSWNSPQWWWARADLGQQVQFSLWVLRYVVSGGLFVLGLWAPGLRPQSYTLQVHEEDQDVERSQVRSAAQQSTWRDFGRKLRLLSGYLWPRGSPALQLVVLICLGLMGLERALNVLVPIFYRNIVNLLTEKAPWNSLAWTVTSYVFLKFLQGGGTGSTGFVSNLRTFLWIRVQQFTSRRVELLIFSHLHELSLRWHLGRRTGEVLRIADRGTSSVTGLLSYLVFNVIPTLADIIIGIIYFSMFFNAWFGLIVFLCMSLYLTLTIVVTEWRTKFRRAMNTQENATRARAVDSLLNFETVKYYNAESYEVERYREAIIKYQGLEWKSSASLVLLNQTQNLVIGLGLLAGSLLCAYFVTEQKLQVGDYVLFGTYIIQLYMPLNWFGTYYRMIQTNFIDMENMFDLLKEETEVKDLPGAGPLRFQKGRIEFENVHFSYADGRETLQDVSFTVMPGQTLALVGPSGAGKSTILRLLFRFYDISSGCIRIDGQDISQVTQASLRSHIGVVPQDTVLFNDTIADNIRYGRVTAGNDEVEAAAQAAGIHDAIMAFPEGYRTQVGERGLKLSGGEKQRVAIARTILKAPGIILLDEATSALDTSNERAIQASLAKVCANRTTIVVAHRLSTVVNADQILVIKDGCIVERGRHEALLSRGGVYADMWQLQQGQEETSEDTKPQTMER

One may read the inhibition as the drop in the measured response relative to a control, in per cent. Regarding `Cc1cccc(Oc2coc3cc(OC(=O)c4cncc(Br)c4)ccc3c2=O)c1`, the percent of DMSO control GFP in assay [1] is 98% (inactive). The GFP response vs DMSO in assay [2] is 111% (inactive); in [4] it was 126% (inactive). Further, the percent response of DMSO control in assay [3] is 95.8% (inactive). In [5], the GFP response, % of DMSO is 100% (inactive). In addition, in assay [6], the double positive events was 64.8%. For the same molecule, the vesicle binding response in [6] is 224% (inactive). Besides, the results for the inhibition in assay [7], in assay [11] and in [15] were -4.52% (inactive), -11.9% (inactive) and 103% (active), respectively. In [8], the superoxide response (% of plate) is 78.9% (inactive). Moreover, the aptamer binding inhibition in assay [9] is 1% (inactive). In addition, the results for the response in [10] and in assay [12] were 9.93% (inactive) and 1.76% (inactive), respectively. In assay [13], the binding (% of control) was 99.1% (inactive). Besides, the efflux inhibition (fraction of control) in assay [14] is 0.33 (inactive). For the same molecule, the differentiation response in assay [16] is 10.4% (inactive).

Consider `CC(=O)OCC(=O)[C@@]1(O)CC[C@H]2[C@@H]3CCC4=CC(=O)C=C[C@]4(C)[C@H]3[C@@H](O)C[C@@]21C`, for which the percent of DMSO control GFP in [1] is 90.2% (inactive). Moreover, the GFP response vs DMSO in [2] is 132% (inactive); in [4], 101% (inactive). Further, in assay [3], the percent response of DMSO control was 99.2% (inactive). Further, in assay [5], the GFP response, % of DMSO is 103% (inactive). The molecule further gave a double positive events in [6] of 66.4%. The vesicle binding response in [6] is 161% (inactive). Besides, the values for the inhibition in [7], in assay [11] and in [15] were 9.37% (inactive), 8.75% (inactive) and 9% (inactive), respectively. In [8], the superoxide response (% of plate) was 97% (inactive). The aptamer binding inhibition in assay [9] was 1% (inactive). In addition, the figures for the response in assay [10] and in assay [12] were 4% (inactive) and -0.94% (inactive), respectively. The binding (% of control) in [13] is 98.1% (inactive). Moreover, in assay [14], the efflux inhibition (fraction of control) was -0.09 (inactive). Moreover, the differentiation response in assay [16] is 5.73% (inactive).

For `CC(=O)c1cc2c(cc1NC(=O)c1ccco1)OCCO2`, the percent of DMSO control GFP in assay [1] is 103% (inactive). Also, the GFP response vs DMSO in assay [2] was 107% (inactive); in [4], 120% (inactive). Further, the percent response of DMSO control in assay [3] was 109% (inactive). Moreover, the GFP response, % of DMSO in [5] was 110% (inactive). For the same molecule, in assay [6], the double positive events turned out to be 58.2%. In addition, the vesicle binding response in assay [6] is 178% (inactive). For the same molecule, the inhibition in assay [7] is 10.8% (inactive); in assay [11], -8.68% (inactive); in [15] it was 2% (inactive). Also, in [8], the superoxide response (% of plate) is 91.9% (inactive). Also, the aptamer binding inhibition in assay [9] was 1% (inactive). In addition, the values for the response in [10] and in assay [12] were -30.9% (inactive) and -7.07% (inactive), respectively. In addition, the binding (% of control) in assay [13] is 99.5% (inactive). For the same molecule, in assay [14], the efflux inhibition (fraction of control) is -0.04 (inactive). Further, the differentiation response in assay [16] is -11.9% (inactive).

Regarding `Cc1ccc2[nH]c(=O)c(Cc3ccccc3)c(O)c2c1`, the percent of DMSO control GFP in assay [1] was 102% (inactive). For the same molecule, the GFP response vs DMSO in assay [2] was 105% (inactive); in [4], 94.7% (inactive). In addition, in assay [3], the percent response of DMSO control is 107% (inactive). Moreover, the GFP response, % of DMSO in assay [5] is 102% (inactive). In assay [6], this molecule gave a double positive events of 60.7%. In assay [6], the vesicle binding response was 224% (inactive). Also, the values for the inhibition in [7], in assay [11] and in assay [15] were 3.7% (inactive), -9.35% (inactive) and -1% (inactive), respectively. Also, in assay [8], the superoxide response (% of plate) was 105% (inactive). Moreover, the aptamer binding inhibition in [9] was 0% (inactive). Further, the response in [10] was -3.71% (inactive); in assay [12], 4.49% (inactive). Besides, the binding (% of control) in assay [13] is 90.6% (inactive). The efflux inhibition (fraction of control) in [14] was -0.07 (inactive). In addition, in assay [16], the differentiation response was -8.55% (inactive).

As to `Cc1ccccc1NC(=O)NCCc1c[nH]c2ccccc12`, the percent of DMSO control GFP in [1] was 101% (inactive). Moreover, the GFP response vs DMSO in assay [2] was 107% (inactive); in assay [4], 89.4% (inactive). In assay [3], the percent response of DMSO control is 101% (inactive). The GFP response, % of DMSO in [5] is 98.8% (inactive). Further, the double positive events in [6] amounted to 60.8%. In addition, in assay [6], the vesicle binding response was 12.4% (inactive). The inhibition is 9.71% (inactive) in assay [7], 7.09% (inactive) in [11] and 10% (inactive) in assay [15]. For the same molecule, the superoxide response (% of plate) in assay [8] is 96.6% (inactive). Also, in assay [9], the aptamer binding inhibition was 2% (inactive). The response in [10] is 9.05% (inactive); in [12], -3.03% (inactive). In addition, the binding (% of control) in assay [13] is 101% (inactive). The efflux inhibition (fraction of control) in assay [14] is 0.07 (inactive). For the same molecule, in assay [16], the differentiation response was -1.88% (inactive).
